In all, about 370,000 compounds went through this assay and about 2,600 (0.7%) were called active.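 The calls were made as follows: active = inhibition above a cutoff: mean of compounds within the control limits plus 3 SD of those (cut at about 17% in these data); inactive = the rest.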 What follows is part of a selection rich in actives, with near analogues and random picks from the rest.

From PubChem BioAssay AID1053197 (The Scripps Research Institute Molecular Screening Center, 2014) come the findings set out here.

The target of the experiment is Sialate O-acetylesterase (Homo sapiens) (UniProt Q9HAT2). The experiment in a line: human SIAE inhibitors, primary screen, biochemical, fluorescence polarization, FP-Rh probe, 1536-well HTS (AID 1053197).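 Also: 0% = plate median of compound wells and 100% = probe without SIAE protein.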 Conditions: SIAE FP-Rh probe binding, at 9.66 µM, active compounds read high. A general note: Fluorescence polarisation rises when a labelled molecule tumbles more slowly, as on binding a larger partner.
Sialate O-acetylesterase (Homo sapiens), sequence (Q9HAT2 whole entry, looked up): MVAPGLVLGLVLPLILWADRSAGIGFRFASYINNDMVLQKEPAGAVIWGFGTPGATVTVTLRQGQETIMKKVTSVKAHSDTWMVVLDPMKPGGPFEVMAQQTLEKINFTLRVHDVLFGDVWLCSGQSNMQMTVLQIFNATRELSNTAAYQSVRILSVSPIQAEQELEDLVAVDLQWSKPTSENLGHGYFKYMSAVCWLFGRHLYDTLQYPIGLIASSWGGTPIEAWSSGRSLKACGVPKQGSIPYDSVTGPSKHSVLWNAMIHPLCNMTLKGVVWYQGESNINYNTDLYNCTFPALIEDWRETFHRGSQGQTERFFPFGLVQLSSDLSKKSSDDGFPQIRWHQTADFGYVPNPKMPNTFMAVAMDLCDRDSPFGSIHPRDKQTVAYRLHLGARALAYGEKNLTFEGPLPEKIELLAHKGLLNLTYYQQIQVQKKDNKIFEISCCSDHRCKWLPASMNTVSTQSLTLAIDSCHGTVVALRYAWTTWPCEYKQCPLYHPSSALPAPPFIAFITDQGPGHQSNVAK
In general, inhibition refers to the change of the read-out against control, counted positive when it falls. Consider `C[C@H](C(=O)N(C)c1ccccc1)[C@@H](O)c1ccc2ccccc2c1`, for which the inhibition is 3.1% (inactive).

With `CCOC(=O)N1CCN(C(=O)CSc2ccc(Cl)cc2)CC1`, the inhibition was 19% (active).

Regarding `O=C(NCc1ccc(Cl)cc1)C1CCCN(c2nc3ccccc3o2)C1` (stereo not given), the inhibition is 1.99% (inactive).

For the molecule `CCC(=O)c1c(CC)c2n3c1=CC[C@H]3CC(Br)C=2` (stereo not given in full), the inhibition was -1.56% (inactive).

For `Cc1ccc(OCc2nnc(SC/C=C/c3ccccc3)n2Cc2ccco2)cc1`, the inhibition was 4.07% (inactive).

On to `O=C(Nc1ccccc1)N1CCN(Cc2nc3ccccc3c(=O)[nH]2)CC1`, for which the inhibition was 12.6% (inactive).

With `COc1ccc2[nH]c3c(C)c4cc[n+](C)cc4c(C)c3c2c1`, the inhibition was 3.4% (inactive).

With `C[C@H]1[C@H](NC(=O)c2cccc(N(C)C)c2)CC[C@@]23CCCN2C(=O)CCC[C@@H]13`, the inhibition is 0.13% (inactive).

For the molecule `O=C(NCCCc1ccccc1)[C@H](Cc1ccccc1)NC1(C(=O)NCCc2c[nH]c3ccccc23)CCC1`, the inhibition was 4.77% (inactive).

With `COc1cccc(N(C)C(=O)[C@@H](C)[C@@H](O)c2ccc3ccccc3c2)c1`, the inhibition is -4% (inactive).

Regarding `CCCCNC(=O)C[C@H]1C[C@@]2(C(=O)OC)C(=C[C@H](COCc3ccccc3)O[C@@H]2C)N(Cc2ccc(Cl)cc2Cl)C1=O`, the inhibition was 11.1% (inactive).

On to `Cc1ccc(-n2c(SCC(=O)Nc3ccc(S(=O)(=O)Nc4nccs4)cc3)nnc2-c2ccccn2)cc1`, for which the inhibition was -6.07% (inactive).

For `O=C(Nc1ccc(Cl)cc1)c1csc([C@@H]2O[C@H](CO)[C@H](O)[C@H](O)[C@H]2O)n1`, the inhibition is -0.06% (inactive).

`CNC(=S)N/N=C/c1cn(Cc2ccc(C)cc2)c2ccccc12`: the inhibition was 18.3% (active).

For `Cc1cc2nc3c(=O)[nH]c(=O)nc-3n(C[C@H](O)[C@H](O)[C@H](O)CO)c2cc1C`, the inhibition was 6.59% (inactive).

`O=C(NC1CCC1)c1ccc(C#CC2CC2)cn1`: the inhibition is 3.02% (inactive).

Regarding `O=C1CC[C@@H](COc2ccc3[nH]cc(-c4ccccc4)c3c2-c2ccccc2)N1`, the inhibition was 3.06% (inactive).

For the molecule `NNC(=O)c1oc2nc(-c3ccccc3)cc(-c3ccco3)c2c1N`, the inhibition is 19.6% (active).

For `Cc1ccc(-n2c(COc3ccccc3)nnc2SCC(=O)Nc2ccc3c(c2)OCCO3)cc1`, the inhibition is -2.64% (inactive).

Consider `C[C@H](C(=O)N(C)c1ccccc1)[C@@H](O)c1ccc(Cl)cc1`, for which the inhibition is -3.9% (inactive).

Take `CCOC(=O)N1CCN(C(=O)C[C@@H]2C(=O)N(CCc3ccc(Cl)cc3)C3=CCCC[C@]32C(=O)OCC)CC1`: the inhibition was 2.23% (inactive).

For `COc1ccc(N2CCN(c3ccc([N+](=O)[O-])nc3)CC2)cc1`, the inhibition is 27.9% (active).

In the case of `O=C(COC(=O)c1c(Cl)cccc1Cl)Nc1cccc(S(=O)(=O)NC2=NCCCCC2)c1`, the inhibition is -8.81% (inactive).

Turning to `O=C(c1ccccc1)c1ccc(-c2ccccc2C(=O)NC2CCCCN(Cc3ccc(Cl)cc3)C2=O)cc1` (stereo not given), the inhibition is 1.39% (inactive).

Consider `COc1ccc(Cn2cc(CN3[C@@H](CC(C)C)COc4cc(Br)ccc4S3(=O)=O)nn2)cc1`, for which the inhibition is 0.93% (inactive).

Take `COC(CNC(=O)[C@H](Cc1ccccc1)NC1(C(=O)NC2CCCCC2)CCCCC1)OC`: the inhibition is 8.17% (inactive).

Take `C[C@@H](NC(=O)c1ccccc1OCC(=O)Nc1ccc(I)cc1)C(=O)N(C)Cc1ccccc1`: the inhibition is -10.2% (inactive).

On to `O=C(CSc1ccc(-c2ccco2)nn1)Nc1cccc(F)c1`, for which the inhibition is 17.1% (active).

In the case of `O=C(CCl)NC1CCCCN(Cc2cccc(C(F)(F)F)c2)C1=O` (stereo not given), the inhibition was 1.33% (inactive).

As for `CCN(C(=O)COC(=O)C1CCN(S(=O)(=O)c2ccc(C)c(C)c2)CC1)C1CCS(=O)(=O)C1` (stereo not given), the inhibition is 26.2% (active).

Turning to `COc1ccc(NC(=O)CSc2ccc(-c3ccco3)nn2)c(OC)c1`, the inhibition is 4.03% (inactive).

On to `NC(=O)Cc1ccc2sc(-c3ccccc3)nc2c1`, for which the inhibition was 5.29% (inactive).

Regarding `Cc1ccccc1NC(=O)COC(=O)c1ccc(Sc2ncn[nH]2)c([N+](=O)[O-])c1`, the inhibition is 0.99% (inactive).

As for `CC(=O)N1CCCN(C2=Nc3ccccc3Sc3ccccc32)CC1`, the inhibition was 13.5% (inactive).

As for `Cc1cccc(C)c1NC(=O)CN(C)C(=O)CCC(=O)c1ccccc1`, the inhibition is 19.1% (active).
